High-throughput results: PubChem, several laboratories
Only some compounds are listed: those with a hit (about 2.9% of all), similar ones and a draw of the others.
Rtt109 Vps75 = C. albicans Rtt109 histone acetyltransferase inhibition. inhibition, % at 34.9 µM. 0.16% of 330,000 active. Q5AAJ8. purified Rtt109/Vps75, ThioGlo CoA-SH fluorescence, 4 h;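 active means inhibition of at least 50% in every replicate; inconclusive means best replicate reaches 50% inhibition but some replicates fall short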
Myeloid diff MLP = myeloid differentiation induction; ER-HoxA9 myeloid progenitors, lysozyme-GFP differentiation, flow cytometry; calls only at 10 µM; 1% of 360,000 active; AID 624256;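 active means normalized GFP-positive differentiation at or above the plate's own cutoff, the solvent-only control mean plus 3 SD; inconclusive means no clear call, values can overlap the other calls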;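 further: cells exposed to compound for four days before flow analysis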
ABHD5-PLIN5 inh = blocks binding of human ABHD5 to perilipin-5. Q00G26+Q8WTS1. Split G. princeps luciferase complementation, luminescence, 4 h. inhibition, % at 4 µM. 0.78% of 360,000 active;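 active means inhibition above the mean inhibition across every tested compound plus 3 SD, cut at about 22% in these data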;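 further: 0% = DMSO only wells and the 100% control is not disclosed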
Target sequence (Q00G26 whole entry, looked up): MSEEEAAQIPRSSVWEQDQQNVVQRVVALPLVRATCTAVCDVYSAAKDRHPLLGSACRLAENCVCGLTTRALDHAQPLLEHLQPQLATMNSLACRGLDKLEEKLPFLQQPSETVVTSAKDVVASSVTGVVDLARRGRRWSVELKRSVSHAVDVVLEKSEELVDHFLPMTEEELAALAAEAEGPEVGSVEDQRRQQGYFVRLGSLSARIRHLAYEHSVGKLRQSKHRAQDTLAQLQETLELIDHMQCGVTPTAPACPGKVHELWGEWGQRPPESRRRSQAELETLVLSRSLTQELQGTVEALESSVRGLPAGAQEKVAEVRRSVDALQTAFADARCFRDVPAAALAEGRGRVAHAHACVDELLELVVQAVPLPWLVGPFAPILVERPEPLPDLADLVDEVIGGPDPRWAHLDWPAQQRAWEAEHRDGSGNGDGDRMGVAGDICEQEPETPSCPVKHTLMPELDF
Target sequence (Q8WTS1 whole entry, looked up): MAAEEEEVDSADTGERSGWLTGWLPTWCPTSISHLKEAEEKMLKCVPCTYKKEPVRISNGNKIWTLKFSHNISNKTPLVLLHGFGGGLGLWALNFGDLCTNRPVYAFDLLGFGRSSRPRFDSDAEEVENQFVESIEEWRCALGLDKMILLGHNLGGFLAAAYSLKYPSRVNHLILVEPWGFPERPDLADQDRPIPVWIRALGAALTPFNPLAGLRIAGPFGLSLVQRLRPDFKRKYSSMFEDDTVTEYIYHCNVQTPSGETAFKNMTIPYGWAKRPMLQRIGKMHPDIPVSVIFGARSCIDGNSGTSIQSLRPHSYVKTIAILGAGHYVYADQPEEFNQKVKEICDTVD
H9c2 protect = myocardial damage modulation in H9c2 cells. H9c2 cardiomyocytes, H2O2 injury protection, ATPLite, 2 h. protection from H2O2 cell death, % at 20 µM. 0.63% of 360,000 active;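 active means compounds giving at least 50% protection of heart cells from peroxide-induced death in the single-dose screen, raw or plate-pattern-corrected value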;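 further: 0% = DMSO wells with peroxide and 100% = DMSO wells without peroxide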
DAGLB inh = diacylglycerol lipase beta (human) inhibition. Q8NCG7. HEK293T DAGLB membrane lysate, EnzChek fluorogenic substrate. inhibition, % at 5.17 µM. 0.059% of 340,000 active. AID 504411; in the data active means inhibition above about 34%;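 further: 0% = enzyme with vehicle and 100% = wells lacking enzyme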
sPLA2-III inh = Blocks human group III sPLA2 activity. Q9NZ20. QFRET BODIPY PC-A2 liposome hydrolysis, fluorescence. inhibition, % at 12.2 µM. 0.56% of 370,000 active;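 active means inhibition above mean plus 3 SD of compounds lying within the high and low control bounds, cut at about 19% in these data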;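 further: 0% = median of test compound wells and 100% = no enzyme DMSO wells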
ABHD5-PLIN5 conf = confirmation of human ABHD5-PLIN5 interaction inhibitors. AID 651612. 67% of 2,200 active. shares compounds with ABHD5-PLIN5 inh. biochemical ABHD5-PLIN5 interaction, luminescence. inhibition, % at 4 µM; in the data active means inhibition above about 23%;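 further: 0% = DMSO vehicle wells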
HNF4 counter = HNF4 split-luciferase signal hit, counter-screen | shares compounds with ABHD5-PLIN5 inh | HNF4 dimerization, luminescence, biochemical | inhibition, % at 4 µM | 77% of 2,200 active;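 active means mean inhibition across replicate wells exceeding the computed hit threshold, cut at about 13% in these data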;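 further: light from luciferase halves that rejoin when HNF4 fusion proteins dimerize; 0% = DMSO only wells and the 100% control is not given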
Starred values were filed as active, the others as inactive.

C=CCN1C(=O)N/C(=C/c2ccc(C)o2)C1=O was read as Rtt109 Vps75 33.8, Myeloid diff MLP inactive, ABHD5-PLIN5 inh 31.5*, H9c2 protect -1.3, DAGLB inh 3.4, sPLA2-III inh -7.9, ABHD5-PLIN5 conf 14.0 and HNF4 counter 87.9*.
For CN1C(=O)c2cccc3c(S(=O)(=O)NCc4ccco4)ccc1c23 the results were Rtt109 Vps75 -33.5, Myeloid diff MLP inactive, ABHD5-PLIN5 inh 7.3, H9c2 protect -4.5, DAGLB inh -3.3 and sPLA2-III inh 2.8.
`O=C(CNC(=O)c1ccco1)NCC(=O)OCc1ccc(F)cc1` gave Rtt109 Vps75 -6.7, Myeloid diff MLP inactive, ABHD5-PLIN5 inh -0.3, H9c2 protect -0.4, DAGLB inh 0.6 and sPLA2-III inh 9.9.
Screening CC(C)(C)c1ccc(/C=C/C(=O)c2ccc(NC3=NCCCS3)cc2)cc1 returned Rtt109 Vps75 19.0, Myeloid diff MLP inactive, ABHD5-PLIN5 inh 50.4*, H9c2 protect -21.8, DAGLB inh 4.2, sPLA2-III inh -14.6, ABHD5-PLIN5 conf 57.4* and HNF4 counter 38.3*.
COc1ccc(C2=NN(C(=O)c3cccc([N+](=O)[O-])c3)C(c3cccc([N+](=O)[O-])c3)C2)cc1 (stereo unspecified) was read as Rtt109 Vps75 -0.1, Myeloid diff MLP inactive, ABHD5-PLIN5 inh -5.7, H9c2 protect -10.3, DAGLB inh -2.0 and sPLA2-III inh 1.0.
For COc1ccccc1C(C[N+](=O)[O-])c1c(N)n(C)c(=O)n(C)c1=O (stereo unspecified) the results were Myeloid diff MLP inactive, ABHD5-PLIN5 inh 39.3*, H9c2 protect -0.9, sPLA2-III inh 11.6, ABHD5-PLIN5 conf 32.7* and HNF4 counter 65.3*.
For O=C(CCN1C(=O)c2ccccc2C1=O)Oc1ccc2ccccc2c1 the results were Rtt109 Vps75 -2.3, Myeloid diff MLP inactive, ABHD5-PLIN5 inh -1.6, H9c2 protect -5.2, DAGLB inh -7.0 and sPLA2-III inh 1.9.
`O=C(/C=C/c1cccs1)c1cc(Br)ccc1OC(=O)N1CCOCC1` gave Rtt109 Vps75 2.2, Myeloid diff MLP inactive, ABHD5-PLIN5 inh 25.4*, H9c2 protect 28.4, DAGLB inh -1.8, sPLA2-III inh -3.5, ABHD5-PLIN5 conf 57.0* and HNF4 counter 39.6*.
Cc1cc(C)nc(-n2nc(C)cc2NC(=O)CN2CCCC(C)C2)n1 (stereo unspecified) was read as Rtt109 Vps75 4.1, Myeloid diff MLP inactive, ABHD5-PLIN5 inh -7.2, H9c2 protect 4.8, DAGLB inh 2.3 and sPLA2-III inh -5.4.
CN(CCO)c1cc(Sc2nc3ccccc3s2)c2nonc2c1[N+](=O)[O-] was read as Rtt109 Vps75 -1.4, Myeloid diff MLP inactive, ABHD5-PLIN5 inh 48.8*, H9c2 protect -22.7, DAGLB inh -0.2, sPLA2-III inh -12.7, ABHD5-PLIN5 conf 80.3* and HNF4 counter 114.2*.
CSc1nsc(SC)c1C(=O)N1CCN(S(=O)(=O)c2ccc(C)cc2)C1C (stereo unspecified) was read as Rtt109 Vps75 12.3, Myeloid diff MLP inactive, ABHD5-PLIN5 inh -1.7, H9c2 protect 37.1, DAGLB inh -1.1 and sPLA2-III inh -4.5.
For CCN(CC(=O)Nc1c(F)cccc1F)C(=O)CSCC(=O)Nc1ccc(OC)cc1 the results were Rtt109 Vps75 -5.2, Myeloid diff MLP inactive, ABHD5-PLIN5 inh 26.1*, H9c2 protect 3.5, DAGLB inh -1.0, sPLA2-III inh -1.8, ABHD5-PLIN5 conf 2.8 and HNF4 counter -4.5.
Screening COCCNC(=O)/C(C#N)=C/c1ccc(O)cc1 returned Rtt109 Vps75 -1.8, Myeloid diff MLP inactive, ABHD5-PLIN5 inh -5.7, H9c2 protect 0.4, DAGLB inh -1.3 and sPLA2-III inh 1.0.
`CCOC(=O)c1cnc(-n2nc(C)cc2C)nc1NNc1nc(-c2ccccc2)cc(-c2ccccc2)n1` gave Rtt109 Vps75 6.8, Myeloid diff MLP inconclusive, ABHD5-PLIN5 inh -2.9, H9c2 protect 37.0 and DAGLB inh -3.9.
Screening COc1ccc(/C=C/C(=O)CC(O)(c2ccccc2)C(F)(F)F)cc1 (stereo unspecified) returned Rtt109 Vps75 -12.5, Myeloid diff MLP inactive, ABHD5-PLIN5 inh 41.4*, H9c2 protect -4.0, DAGLB inh 4.4, sPLA2-III inh -16.5, ABHD5-PLIN5 conf 71.7* and HNF4 counter 53.5*.
For CSCC[C@H](NC(=O)C1CCN(S(=O)(=O)c2ccc(C)cc2)CC1)C(=O)NCC1CCCO1 (stereo partly specified) the results were Rtt109 Vps75 -13.3, Myeloid diff MLP inactive, ABHD5-PLIN5 inh -9.9, H9c2 protect -4.0, DAGLB inh -1.8 and sPLA2-III inh -2.1.
For COc1ccc(Br)c(C(=O)Nc2cccc(S(=O)(=O)N3CCOCC3)c2)c1 the results were Rtt109 Vps75 5.8, Myeloid diff MLP inactive, ABHD5-PLIN5 inh 3.7, H9c2 protect 4.1, DAGLB inh -1.3 and sPLA2-III inh -5.1.
Screening CC(=O)N1N=C(c2ccc(C)cc2)CC1c1ccc2c(c1)OCO2 (stereo unspecified) returned Rtt109 Vps75 15.7, Myeloid diff MLP inactive, ABHD5-PLIN5 inh 6.3, H9c2 protect -6.4, DAGLB inh 0.1 and sPLA2-III inh -3.2.
Screening O=C(NCCCO)C(=O)NCC(c1ccc2c(c1)OCO2)N1CCN(c2ccc(F)cc2)CC1 (stereo unspecified) returned Rtt109 Vps75 -6.1, Myeloid diff MLP inactive, ABHD5-PLIN5 inh -3.7, H9c2 protect -2.8, DAGLB inh -0.4 and sPLA2-III inh -2.1.
CCCC(=O)OCCNc1cc(Sc2nc3ccccc3[nH]2)c2nonc2c1[N+](=O)[O-] was read as Rtt109 Vps75 6.3, Myeloid diff MLP inconclusive, ABHD5-PLIN5 inh 50.1*, H9c2 protect -18.5, DAGLB inh 0.7, sPLA2-III inh -15.8, ABHD5-PLIN5 conf 61.0* and HNF4 counter 110.1*.
For Cc1ccc(NC(=O)CN2C(=O)N/C(=C/c3ccc(C)o3)C2=O)cc1 the results were Rtt109 Vps75 0.2, Myeloid diff MLP inactive, ABHD5-PLIN5 inh 42.0*, H9c2 protect -8.3, DAGLB inh 5.9, sPLA2-III inh -8.1, ABHD5-PLIN5 conf 45.6* and HNF4 counter 87.7*.
Screening CCOc1cc(C(=O)OCC(=O)NC(C)c2ccccc2)ccc1OCC(=O)N1CCOCC1 (stereo unspecified) returned Rtt109 Vps75 -2.7, Myeloid diff MLP inactive, ABHD5-PLIN5 inh -4.4, H9c2 protect 4.6, DAGLB inh 1.0 and sPLA2-III inh 3.7.
`CCN(CC)CCOCCOC(=O)C1(c2ccccc2)CCCC1` gave Rtt109 Vps75 0.1, Myeloid diff MLP inactive, ABHD5-PLIN5 inh 58.2*, H9c2 protect -6.3, DAGLB inh 1.0, sPLA2-III inh -5.1, ABHD5-PLIN5 conf 76.8* and HNF4 counter 36.3*.
`C=CCSc1nc2ccccc2n1C(=O)/C=C/c1cc(OC)c(OC)c(OC)c1` gave Rtt109 Vps75 -4.4, Myeloid diff MLP inconclusive, ABHD5-PLIN5 inh 42.5*, H9c2 protect 3.1, DAGLB inh -9.8, sPLA2-III inh 2.8, ABHD5-PLIN5 conf 88.1* and HNF4 counter 71.7*.
Screening Cc1ccc(NN2C(=O)C=C(c3ccccc3)C2=O)cc1 returned Myeloid diff MLP inactive, ABHD5-PLIN5 inh 91.8*, H9c2 protect -6.4, sPLA2-III inh -2.5, ABHD5-PLIN5 conf 99.7* and HNF4 counter 105.0*.
